Assay results reported in PubChem BioAssay AID368 (University of Pittsburgh Molecular Library Screening Center, 2006).
About 85 (0.1%) of roughly 65,000 compounds were called active. This is one part of a sample in which actives are shown more often than they occur. Rule as the data show it: active = inhibition above about 50%; inactive = the rest.

The compounds below were run against M-phase inducer phosphatase 2 (Homo sapiens) (UniProt P30305) (assay: human Cdc25B tyrosine phosphatase blockers – biochemical, OMFP fluorescence, catalytic domain, primary screen (AID 368)). Conditions: recombinant Cdc25B, OMFP fluorescence Ex485/Em525; hits give high values;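 compounds tested at 10 µM final in the well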.
Sequence of M-phase inducer phosphatase 2 (Homo sapiens) (P30305 whole entry, looked up, the tested form may be a part): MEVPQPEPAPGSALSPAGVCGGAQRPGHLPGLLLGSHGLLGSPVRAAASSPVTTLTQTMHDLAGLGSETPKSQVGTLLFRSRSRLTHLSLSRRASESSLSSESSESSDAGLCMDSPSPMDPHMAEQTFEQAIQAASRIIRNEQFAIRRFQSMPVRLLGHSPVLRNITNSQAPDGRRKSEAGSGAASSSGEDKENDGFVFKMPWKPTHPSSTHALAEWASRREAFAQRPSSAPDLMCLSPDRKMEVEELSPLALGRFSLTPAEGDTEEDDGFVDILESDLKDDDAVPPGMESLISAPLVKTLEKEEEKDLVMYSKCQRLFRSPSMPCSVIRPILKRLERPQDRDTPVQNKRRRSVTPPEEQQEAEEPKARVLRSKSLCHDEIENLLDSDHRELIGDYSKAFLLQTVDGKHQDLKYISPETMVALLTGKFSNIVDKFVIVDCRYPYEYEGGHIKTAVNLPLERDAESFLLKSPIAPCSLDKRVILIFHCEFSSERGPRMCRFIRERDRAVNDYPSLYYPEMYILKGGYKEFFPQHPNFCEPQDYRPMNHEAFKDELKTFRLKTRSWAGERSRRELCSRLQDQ

Structure (SMILES)	inhibition
CC(C)(C)Oc1ncc(Br)c(OC(C)(C)C)n1	-14.4% (inactive)
CCN(CC)C(=O)C1CCC(C)(C(=O)O)C1(C)C (centres undefined)	-11.3% (inactive)
O=C(Cn1c(-c2ccc(Cl)cc2)noc1=O)N1CCN(c2ccccc2F)CC1	-5.95% (inactive)
CC1=C(C)CC2C(=O)N(c3cccc4ccccc34)C(=O)C2C1 (centres undefined)	-7.9% (inactive)
C=CCNC(=O)C1CC=CCC1C(=O)O (centres undefined)	-12.3% (inactive)
CCn1c(SCC(=O)Nc2ccccc2F)nc2c(c1=O)SC(C)C2 (centres undefined)	-15.6% (inactive)
O=C(OCC(=O)c1cccs1)C1=COCCO1	-13.5% (inactive)
CCOC(=O)c1[nH]cnc1C(=O)NC1CCCCC1	-0.873% (inactive)
CCOC(=O)N1CCN(CC(=O)n2c(C)c(C)c3ccccc32)CC1	-1.72% (inactive)
CCOC(=O)c1ccc(-c2ccc(C(=O)Nc3cccnc3)o2)cc1	-8.16% (inactive)
O=S(=O)(Nc1ccc2nc(-c3ccco3)[nH]c2c1)c1ccccc1	-8.83% (inactive)
CCCCSc1nnc(-c2ccc(C)cc2)o1	-7.53% (inactive)
COc1cccc(N(C(=O)c2ccn[nH]2)C2(C(=O)Nc3c(C)cccc3C)CCCCC2)c1	4.58% (inactive)
COc1cccc2c(C)c(C(=O)O)[nH]c12	50.5% (active)
Cc1nc(Nc2ccc3c(c2)OCCO3)c2nnn(Cc3ccccc3Cl)c2n1	-17.1% (inactive)
Cc1ccc2c(C(=O)CN3CCCC3)c(C)[nH]c2c1	-0.2% (inactive)
c1nnc2c3c4c(sc3ncn12)CCC4	0.998% (inactive)
O=C(c1ccco1)N1CCN=C1SCc1cccc(Cl)c1	-9.08% (inactive)
CC1OC2C(OC1C)N(S(C)(=O)=O)CCN2S(C)(=O)=O (centres undefined)	-4.42% (inactive)
O=C(NC1(C(F)(F)F)N=C2SCCN2C1=O)c1ccco1 (centres undefined)	0.794% (inactive)
Cc1nn(Cc2ccc(Cl)c(Cl)c2)c(C)c1NC(=O)c1cc(C2CC2)on1	-9.41% (inactive)
CCOc1cc(N2CCOCC2)c(OCC)cc1NC(=O)COc1cccc2cccnc12	-6.8% (inactive)

Structure (SMILES)	inhibition
COc1ccccc1C1/C(=C(/O)c2ccc(OC(C)C)cc2)C(=O)C(=O)N1c1cc(C)on1 (centres undefined)	22% (inactive)
CCOC(=O)c1cccc(NC(=O)C2CCCN(S(=O)(=O)c3cnc[nH]3)C2)c1 (centres undefined)	-1.24% (inactive)
Cc1cc(Cl)c(S(=O)(=O)NCc2cccnc2)cc1OCC(N)=O	-3.27% (inactive)
CCC(=O)Nc1cccc(NC(=O)CSc2nnnn2C2CCCC2)c1	-2.8% (inactive)
O=S(=O)(NCc1ccccn1)c1ccc(F)cc1	-7.59% (inactive)
O=S(=O)(Nc1ccccc1N1CCOCC1)c1ccc(Cl)s1	-16% (inactive)
C[N+]1(CCNC(=O)/C=N/O)CCCCC1	15.7% (inactive)
CCOC(=O)Cn1c(N)c(C(=O)OC)sc1=S	-11% (inactive)
O=C(CC(NS(=O)(=O)c1ccc(Cl)cc1)c1ccco1)NC1CCCC1 (centres undefined)	-20.3% (inactive)
CCOC(=O)c1c(NC(=O)c2cccs2)sc(C)c1C	-1.19% (inactive)
CCOc1cc(NC(=O)c2ccco2)c(OCC)cc1NC(=O)COc1ccccc1	2.37% (inactive)
Cn1c(=O)c2c(nc(SCC(=O)Nc3ccccc3N3CCCCC3)n2C)n(C)c1=O	-12.6% (inactive)
CC1(C)CC(=O)C=C(NCCCNC2CCCCC2)C1	-12.2% (inactive)
CC1CN(C2CCN(C(=O)COc3ccccc3)CC2)CC(C)O1 (centres undefined)	-13.1% (inactive)
Cc1ccc(N)cc1-n1c(C)ccc1C	1.36% (inactive)
CC1(C)C(=O)Nc2ccccc2N1C(=O)COC(=O)Cn1cnc2ccccc2c1=O	-9.58% (inactive)
COc1ccc(-n2nc3c(c2NC(=O)Cc2cccc(C)c2)CS(=O)C3)cc1 (centres undefined)	-6.02% (inactive)
FC(F)(F)c1nnc2sc(-c3ccco3)nn12	6.19% (inactive)
COc1ccc(-c2noc(-c3cccc(OC)c3OC)n2)cc1OC	-12.3% (inactive)
CCOC(=O)c1ccn(-c2nc(-c3ccco3)cc(C(F)(F)F)n2)n1	-12.2% (inactive)
COc1ccc(-c2nnn(CC(=O)N(CCO)C(C(=O)NC3CCCC3)c3ccc(F)cc3)n2)cc1 (centres undefined)	-0.846% (inactive)
CC1(N2CCOCC2)CC2(O)C(=[N+]1[O-])CCc1nonc12 (centres undefined)	-12.9% (inactive)

Structure (SMILES)	inhibition
O=C(O)CSC(NC(=O)c1cccnc1)(C(F)(F)F)C(F)(F)F	-2.28% (inactive)
COc1ccc(C(=O)NCCc2ccc(S(N)(=O)=O)cc2)cc1OC	-4.01% (inactive)
CC1CCCCC1NC(=O)CSc1nnc(N)s1 (centres undefined)	-11.7% (inactive)
CCCOP(=O)(c1ccc(N(C)C)cc1)C(O)c1cc(OC)c(OC)c(OC)c1 (centres undefined)	-0.929% (inactive)
O=c1c(F)cn(C2CCCO2)c(=O)n1Cc1ccccc1Cl (centres undefined)	1.39% (inactive)
COc1ccc(N2CCN(C3CC(=O)N(c4ccc5c(c4)OCCO5)C3=O)CC2)cc1 (centres undefined)	5.32% (inactive)
Nc1ccc(SCCN2C(=O)c3ccccc3C2=O)cc1	3.47% (inactive)
Cc1noc(/C=C/N(C)C)c1S(=O)(=O)N1CCCC(C(=O)NCc2ccco2)C1 (centres undefined)	-8.56% (inactive)
CCOC(=O)C(CC)Sc1ncnc2c1nnn2-c1ccc(F)cc1 (centres undefined)	-12.7% (inactive)
CC(=O)Nc1ccc(NS(=O)(=O)c2cc(C)sc2C)cc1	7.75% (inactive)
O=C(N1CCOCC1)N(Cc1ccccc1)c1ccccn1	-13.1% (inactive)
CC(=O)N1CCN(C(=O)Nc2cccc(C(F)(F)F)c2)CC1	-11.9% (inactive)
O=C(COc1cccc(-n2cnnn2)c1)NCCC1=CCCCC1	-1.12% (inactive)
Cc1ccc(NC(=O)CN2CCC3(O)CCCCC3C2c2ccc3c(c2)OCO3)c(C)c1 (centres undefined)	5.36% (inactive)
C=CCn1c(SCC(=O)NC23CC4CC(CC(C4)C2)C3)nc(O)cc1=O	2.29% (inactive)
CCCOc1ccc(C2C(C(=O)c3ccc(C)o3)=C(O)C(=O)N2CCCn2ccnc2)cc1 (centres undefined)	-1.79% (inactive)
O=c1c2ccccc2oc2nc3n(c(=O)c12)CCCS3	-1.25% (inactive)
COc1ccc(C(=O)c2oc3ccc(Br)cc3c2NC(C)=O)cc1	1.8% (inactive)
CCOC(=O)N1CCC(NC(=O)CN2C(=O)COc3ccc(C(C)(C)C)cc32)CC1	-4.53% (inactive)
C=CCNC(=O)CSc1nc2sc(C)c(C)c2c(=O)[nH]1	-5.03% (inactive)
CCCN1CCN(CCCNC(=O)CN2C(=O)COc3ccccc32)CC1	-2.33% (inactive)
CCCN(CCC)C(=O)C1c2ccccc2Oc2ccccc21	-5.87% (inactive)

Structure (SMILES)	inhibition
CC(C)OC(=O)c1sc2nc3c(cc2c1N)C(=O)CCC3	15.7% (inactive)
CC(C)Oc1ccc(C(=O)Nc2cc(=O)n(C)c(=O)n2C)cc1	-9.38% (inactive)
COc1ccccc1Nc1ncnc2c1oc1ccccc12	14.9% (inactive)
CCn1c(SCC(=O)Nc2cccc(F)c2)nnc1-c1cc2cc(Br)ccc2o1	-5.35% (inactive)
O=C(Nc1cccc(NC(=O)N2CCN(c3ccccc3)CC2)c1)N1CCN(c2ccccc2)CC1	76.4% (active)
COc1ccc(-c2cc3n(n2)CCc2nc4ccccc4n2-3)cc1	-0.418% (inactive)
CC(=O)Nc1ccn(Cc2c(F)cccc2Cl)n1	-13% (inactive)
O=C(O)CC(Cn1cnnn1)c1ccccc1 (centres undefined)	-6.9% (inactive)
NC(=O)CSC1=Nc2ccccc2C2=NC(CCC(=O)NCc3ccc(F)cc3)C(=O)N12 (centres undefined)	-3.7% (inactive)
O=C(CSc1nnc(-c2cccnc2)n1Cc1ccco1)c1ccc(Cl)c(Cl)c1	8.97% (inactive)
CCn1cc(C(=O)NCC2COc3ccccc3O2)c2cc(OC)c(OC)cc2c1=O (centres undefined)	-8.97% (inactive)
COc1ccc(NS(=O)(=O)c2ccc(NC(C)=O)cc2)cc1OC	-8.27% (inactive)
COCCCN1C(=O)c2ccc(C(=O)Nc3ccc(OC)cc3OC)cc2C1=O	-4.42% (inactive)
Cc1nc2c(-c3ccccc3)c(C)[nH]n2c(=O)c1Cl	-4.09% (inactive)
COC(=O)c1ccc(NC(=O)CN(c2ccc(C)cc2)S(=O)(=O)c2c(C)n[nH]c2C)cc1	5.5% (inactive)
CC(C)C1Cc2c(sc3c2c(=O)n(-c2ccccc2)c2nncn32)CO1 (centres undefined)	-39.8% (inactive)
CC(C)C(c1nnnn1C1CCCC1)N1CCN(c2ccccc2F)CC1 (centres undefined)	-10.2% (inactive)
COc1ccc(-c2nc3n(c2Br)CCC3)cc1	2.84% (inactive)
O=C(NC1CC2CCCC(C1)N2C(=O)N1CCCCC1)C1CCCCC1 (centres undefined)	0.205% (inactive)
O=C(C1=C(O)C(=O)N(Cc2ccccc2)C1c1cccnc1)c1ccco1 (centres undefined)	-7.28% (inactive)
COc1ccc(CCNC(=O)c2cc(-c3ccc4c(c3)OCO4)on2)cc1OC	-4.69% (inactive)
Cc1ccc(S(=O)(=O)N2C3C=CC(C3)C2C(=O)O)cc1 (centres undefined)	-0.599% (inactive)

Structure (SMILES)	inhibition
CCCCc1cc(=O)oc2cc(C)cc(OCc3nn[nH]n3)c12	-4.64% (inactive)
CC(=O)N1CCC(C(=O)Nc2nc(-c3ccccc3)ns2)CC1	-5.67% (inactive)
COCCN1C(=O)c2oc3c(C)cc(C)cc3c(=O)c2C1c1cccc(O)c1 (centres undefined)	-0.703% (inactive)
Cc1cc(NS(=O)(=O)c2ccccc2)no1	-0.238% (inactive)
C/C(=C(\C#N)C(=O)NCCCN1CCOCC1)N(C)C	-7.37% (inactive)
CS(=O)(=O)N(Cc1nc2sc3c(c2c(=O)[nH]1)CCCC3)C1CCCCC1	-20% (inactive)
CC1CN(C(=O)c2ccc3c(c2)OCO3)OC(c2ccccc2)O1 (centres undefined)	-8.81% (inactive)
COC(=O)c1ccc(NC(=O)CSc2nnc(CNc3ccc(OC)cc3)n2C)cc1	-15.2% (inactive)
CCn1c(NCCc2ccc(OC)c(OC)c2)nc2c1c(=O)n(C)c(=O)n2C	7.88% (inactive)
O=C(c1ccc(S(=O)(=O)N2CCOCC2)cc1)N1CCN(c2ccccc2)CC1	1.6% (inactive)
CC(=O)c1c(C)c[nH]c1C	-2.46% (inactive)
CC1CCCC(N2CCN(C(=O)c3ccc(F)cc3)CC2)C1 (centres undefined)	-7.26% (inactive)
COc1ccc(S(=O)(=O)N(CCCN2CCCC2=O)Cc2cc3c(C)ccc(C)c3[nH]c2=O)cc1	4.58% (inactive)
O=C(NC1=NCCS1)c1ccc(Cl)s1	1.03% (inactive)
Cc1cc(C(F)(F)F)nn1-c1nc(-c2ccco2)cc(C(F)(F)F)n1	-12.3% (inactive)
COc1cc(OC)c(C(=O)Nc2ccc(N(C)C)cc2)cc1OC	4.05% (inactive)
O=C(O)[C@@H]1CCCN1c1ncnc2sc3c(c12)CCC3	1.46% (inactive)
Cc1cccc(OCc2nnc(SCc3nc4cc(C(F)(F)F)ccc4c(=O)[nH]3)o2)c1	4.99% (inactive)
CCOC(=O)c1c(C)[nH]c(C(=O)NCc2ccccc2OC)c1C	0.611% (inactive)
CCOC(=O)CNC(=O)CN1C(=O)CCSc2ccccc21	-0.999% (inactive)
COc1ccc(N2CC(C)Cn3c2nc2c3c(=O)n(Cc3ccccc3F)c(=O)n2C)c(OC)c1 (centres undefined)	2.66% (inactive)
